# Reference: the supplement of paper PMC6555819
# Key:
# Assay in all cases: PBM binding z-score (relative to random genomic background probes); higher = stronger binding; sequences stand for … in GC…GCGATTGACAGCGTAGAATGAAGG
# [1] = tested on: PPARg:RXRa DBDmut IVT, anti-RXR (DBD mutation: RXRa K156A/R161A, NR concentration 270 nM, RXRa partner concentration 90 nM)
# Outline: (§1)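 Binding z-scores take random background probes as their reference. They come from custom Agilent 4×180K protein-binding microarrays incubated 1 h with ligand-free nuclear receptor dimers, with antibodies against each partner (one per run) detecting binding. Scanned fluorescence was regression-normalized.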
# [2] = tested on: PPARg:RXRa IVT, anti-PPARg (NR concentration 270 nM, RXRa partner concentration 90 nM)
# Outline: as §1
# [3] = tested on: PPARg DBDmut:RXRa IVT, anti-PPARg (DBD mutation: PPARg1 K132A/R137A, NR concentration 270 nM, RXRa partner concentration 90 nM)
# Outline: as §1
# [4] = tested on: PPARg DBDmut IVT, anti-PPARg (DBD mutation: PPARg1 K132A/R137A, NR concentration 270 nM)
# Outline: as §1
# [5] = tested on: PPARg homodimer (NR concentration 180 nM)
# Outline: as §1
# [6] = tested on: PXR:RXRa (NR concentration 270 nM, RXRa partner concentration 90 nM)
# Outline: as §1
# [7] = tested on: PXR homodimer (NR concentration 270 nM)
# Outline: as §1
# [8] = tested on: RARa:RXR (NR concentration 270 nM, RXRa partner concentration 90 nM)
# Outline: as §1
# [9] = tested on: RARa homodimer (NR concentration 270 nM)
# Outline: as §1
# [10] = tested on: RARb:RXRa (NR concentration 270 nM, RXRa partner concentration 90 nM)
# Outline: as §1
Sequence,PBM binding z-score [1],PBM binding z-score [2],PBM binding z-score [3],PBM binding z-score [4],PBM binding z-score [5],PBM binding z-score [6],PBM binding z-score [7],PBM binding z-score [8],PBM binding z-score [9],PBM binding z-score [10]
TGAATGAGGTTAAAGATCAGAGAACGTGGCGTCG,1.89,3.53,1.38,0.333,0.79,2,0.0576,3.32,0.124,1.98
CCTTATGGGTCACTGACAGGTTATAGCATTTGGA,5.9,6.16,0.901,0.187,2.16,2.86,0.162,3.89,0.956,3.8
ACTATTAGTTGACATAGGGCAACCGATACGACGC,0.444,0.742,1.27,1.22,0.811,0.547,0.504,0.635,0.879,1.19
GCATATAGGTAATACAACGTGAAAGTCCGATTGT,4.04,2.2,0.468,0.495,-0.277,-0.414,-0.12,-0.549,0.219,-0.451
TCTAGTTGGTCACGGAGCTCACACACGACGGGTA,2.15,2.2,0.346,0.786,0.57,0.334,-0.237,0.366,0.0423,1.5
ACTGGGAGGACAAAGGTCAGAGCTACGCCAGTGA,0.413,3.95,0.328,0.253,4.03,4.16,0.638,5.46,1.31,4.64
ATATGTAGGTTAGCTGGTGTCATTCAGACTAGGC,6.77,6.16,2.14,1.6,1.06,1.65,0.392,1.44,0.23,0.987
CGTCCAAGGTCAATGCTAGGTGAGTGAAAGCATT,3.33,3.79,0.0432,-0.14,1.77,3.31,0.668,3.57,0.59,4.9
CGTCCAAGGTCAGCTGGTCAGTGAAAGCGACGTG,2.4,2.17,0.5,-0.832,2.63,2.67,-0.135,3.24,1.47,4.79
CGTCCTAGGTCAGCAGGTCAGTGAAAGCGACGTG,3.21,3.44,-0.463,-0.745,1.79,1.75,-0.5,2.64,-0.501,4.39
CCCAGCAGGCCAATCTGGGTCACTCAAGGCTTGA,3.08,4.97,-0.484,-1.45,0.339,1.31,-0.346,1.46,-0.731,1.63
TAAACAGGGTCAAAGGCCAGAGTACGAATGTCGA,3.53,5.43,2.69,2.41,3.24,4.51,0.672,6.19,0.87,4.33
CCTGCTAGGTCATGGGCAGCTAATCTACAGTATG,4.17,3.73,0.149,-0.33,1.36,1.1,-0.682,2.68,0.607,3.83
TCTATTAGTTGAAGCGCAACCGACGAGTCCGTTT,2.22,0.202,0.484,1.23,0.5,0.326,0.219,0.126,0.262,0.271
ATATGTAGGTTAAGGGTCATTCCGGTTGGTTCGC,7.18,7.95,2.74,3.31,3.95,5.32,1.33,5.86,1.66,3.58
ATATGTAGGTTATCGGGTCAATCAGTTTGCGCAT,7.94,7.57,3.15,2.14,2.33,3.64,3.23,4.04,1.3,2.86
TCTTGTAGATCAAAGGTTAACAAAGCCGAAGCCT,2.15,4.38,1.04,0.514,1.03,2.26,0.125,3.03,1.01,2.09
ATGTGTAGGTTATCGGGTCATTCAGTTTGCGCAT,4.63,5.37,1.53,2.39,3.67,4.09,9.38,4.11,2.56,2.75
TGAATGAGGTTATAAGATCAGGGAGCGTTGCAAA,0.796,1.56,0.774,-0.572,0.0916,0.406,-0.17,0.968,-0.286,1.03
TCTAGTTGGTCAAAGGTCACACAGTCGAAATGCG,3.56,5.99,1.3,1.88,4.79,6.01,1.76,7.79,3.16,5.05
CCTAGCAGGCCAACCTGGGTCACTCAAGGCTTGA,1.14,1.46,-0.885,-0.95,0.425,1.46,-0.576,1.44,0.141,1.96
ACAGAAAGGTGAGTGAAGGTAACTCAGCTGGACG,1.69,1.91,0.587,-0.401,0.248,0.345,-0.335,0.81,0.239,2.47
CGAACTAGGTCAAGGACAATGAATCTCCGCACGC,8.3,8.44,2.51,1.02,2.03,1.31,0.478,1.99,-0.186,3.99
ACTAGTTGGTCAGCTGACGTCACACACAATTCGG,0.857,0.972,0.728,0.709,0.152,0.163,-0.648,0.0415,0.251,0.952
CCTATTAGTTGACCATAAGGGCAACCGGAGCTCG,0.164,0.489,-0.0255,0.00899,1.98,0.686,0.931,0.893,2.04,1.72
